Source: PubChem BioAssay (NCI)
Values joined by “and” are separate entries in the source; they are usually repeats but may differ in a detail not shown here. Identical values can stand only once. This is part of a sample that, as a whole, favours compounds with a hit. Of some 83,000 tested, about 20% had one in any assay.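 Assay: single dose, 48 h. Readout: percent growth (0 = no net growth; negative = cell death). Active: <10.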 Active and inactive are the calls of the source.

How the values were obtained:
Assay in all cases: NCI-60 one-dose screen, 48 h (100 = growth as untreated, 0 = no growth, -100 = all killed)
SK-MEL-2 melanoma = details: 10 µM
EKVX NSCLC = details: 10 µM
SN12C renal = details: 10 µM
UO-31 renal = details: 10 µM
TK-10 renal = tested on: TK-10 renal
ACHN renal = details: 10 µM
CAKI-1 renal = details: 10 µM
A498 renal = details: 10 µM
CCRF-CEM leukemia = details: 10 µM
MOLT-4 leukemia = details: 10 µM
SR leukemia = details: 10 µM
RPMI-8226 leukemia = details: 10 µM
OVCAR-8 ovarian = details: 10 µM
OVCAR-5 ovarian = details: 10 µM
OVCAR-4 ovarian = details: 10 µM
SK-OV-3 ovarian = details: 10 µM
IGROV1 ovarian = details: 10 µM
OVCAR-3 ovarian = details: 10 µM
HS 578T breast = details: 10 µM
NCI/ADR-RES ovarian = details: 10 µM

Measured: growth

Cc1ccc(C(=O)N/N=C/c2ccc3c(c2)OCO3)cc1
inactive: SK-MEL-2 melanoma 90.4% | EKVX NSCLC 101% | SN12C renal 96% | UO-31 renal 78.2% | TK-10 renal; 10 µM unless noted 98% | ACHN renal 94.3% | CAKI-1 renal 93.3% | A498 renal 96.6% | CCRF-CEM leukemia 84.8% | MOLT-4 leukemia 91.2% | SR leukemia 78% | RPMI-8226 leukemia 94.3% | OVCAR-8 ovarian 102% | OVCAR-5 ovarian 103% | OVCAR-4 ovarian 99.5% | SK-OV-3 ovarian 93.4% | IGROV1 ovarian 105% | OVCAR-3 ovarian 116% | HS 578T breast 115% | NCI/ADR-RES ovarian 91.3%

Nc1ccc(N=Nc2ccc(S(=O)(=O)O)cc2)c2ccccc12
inactive: SK-MEL-2 melanoma 102% | EKVX NSCLC 89.7% | SN12C renal 104% | UO-31 renal 65.2% | TK-10 renal; 10 µM unless noted 140% | ACHN renal 99.2% | CAKI-1 renal 91.5% | A498 renal 126% | CCRF-CEM leukemia 102% | MOLT-4 leukemia 88.9% | SR leukemia 96.9% | RPMI-8226 leukemia 98% | OVCAR-8 ovarian 103% | OVCAR-5 ovarian 106% | OVCAR-4 ovarian 103% | SK-OV-3 ovarian 72.2% | IGROV1 ovarian 94.1% | OVCAR-3 ovarian 99% | HS 578T breast 96.6% | NCI/ADR-RES ovarian 97.3%

[O-][N+](=Nc1cccc(Cl)c1)c1cccc(Cl)c1
inactive: SK-MEL-2 melanoma 112% | EKVX NSCLC 88.8% | SN12C renal 93% | UO-31 renal 72.8% | TK-10 renal; 10 µM unless noted 108% | ACHN renal 94.3% | CAKI-1 renal 96.4% | A498 renal 103% | CCRF-CEM leukemia 111% | MOLT-4 leukemia 125% | SR leukemia 141% | RPMI-8226 leukemia 81.9% | OVCAR-8 ovarian 114% | OVCAR-5 ovarian 88.3% | OVCAR-4 ovarian 61.8% | SK-OV-3 ovarian 110% | IGROV1 ovarian 76.4% | OVCAR-3 ovarian 111% | HS 578T breast 112% | NCI/ADR-RES ovarian 99%

CN(C)c1ccc(S(=O)(=O)O)cc1
inactive: SK-MEL-2 melanoma 86.2% | EKVX NSCLC 107% | SN12C renal 105% | UO-31 renal 87.9% | TK-10 renal; 10 µM unless noted 89.2% | ACHN renal 93.9% | CAKI-1 renal 105% | A498 renal 94.9% | CCRF-CEM leukemia 95.9% | MOLT-4 leukemia 107% | SR leukemia 92.9% | RPMI-8226 leukemia 95.6% | OVCAR-8 ovarian 101% | OVCAR-5 ovarian 93% | OVCAR-4 ovarian 106% | SK-OV-3 ovarian 89% | IGROV1 ovarian 118% | OVCAR-3 ovarian 109% | HS 578T breast 114% | NCI/ADR-RES ovarian 104%

CC(=O)OCC1=CC2OC(=O)C3=COC(OC4OC(CO)C(O)C(O)C4O)C1C32 (stereo not given)
inactive: SK-MEL-2 melanoma 138% | EKVX NSCLC 101% | SN12C renal 101% | UO-31 renal 96.7% | TK-10 renal; 10 µM 113% | TK-10 renal; 100 µM 81% and 93.8% | ACHN renal 111% | CAKI-1 renal 101% | CCRF-CEM leukemia 104% | MOLT-4 leukemia 141% | SR leukemia 120% | RPMI-8226 leukemia 114% | OVCAR-5 ovarian 111% | OVCAR-4 ovarian 129% | SK-OV-3 ovarian 108% | IGROV1 ovarian 71.3% | OVCAR-3 ovarian 112% | NCI/ADR-RES ovarian 32.9%

CC1(C)OC(=O)C(c2ccsc2)C(=O)O1
inactive: SK-MEL-2 melanoma 112% | EKVX NSCLC 105% | SN12C renal 107% | UO-31 renal 84.4% | TK-10 renal; 10 µM unless noted 91.8% | ACHN renal 107% | CAKI-1 renal 100% | A498 renal 113% | CCRF-CEM leukemia 106% | MOLT-4 leukemia 105% | SR leukemia 103% | RPMI-8226 leukemia 103% | OVCAR-8 ovarian 109% | OVCAR-5 ovarian 105% | OVCAR-4 ovarian 102% | SK-OV-3 ovarian 106% | IGROV1 ovarian 103% | OVCAR-3 ovarian 106% | HS 578T breast 99% | NCI/ADR-RES ovarian 97.7%

Cc1ccc(N)cc1[N+](=O)[O-]
inactive: SK-MEL-2 melanoma 128% | EKVX NSCLC 113% | SN12C renal 109% | UO-31 renal 83.3% | TK-10 renal; 10 µM unless noted 107% | ACHN renal 108% | CAKI-1 renal 102% | A498 renal 117% | CCRF-CEM leukemia 84.6% | MOLT-4 leukemia 76.3% | SR leukemia 115% | RPMI-8226 leukemia 116% | OVCAR-8 ovarian 103% | OVCAR-5 ovarian 116% | OVCAR-4 ovarian 83.3% | SK-OV-3 ovarian 112% | IGROV1 ovarian 110% | OVCAR-3 ovarian 115% | HS 578T breast 113% | NCI/ADR-RES ovarian 102%

Cc1nc2ccccc2c2nnc(SCC(=O)N(Cc3ccccc3)c3ccccc3)n12
inactive: SK-MEL-2 melanoma 51.2% | EKVX NSCLC 76.6% | SN12C renal 100% | UO-31 renal 89% | TK-10 renal; 10 µM unless noted 189% | ACHN renal 92.8% | CAKI-1 renal 71.3% | CCRF-CEM leukemia 85.4% | MOLT-4 leukemia 93.1% | SR leukemia 67.6% | RPMI-8226 leukemia 78.8% | OVCAR-8 ovarian 100% | OVCAR-5 ovarian 95% | OVCAR-4 ovarian 91.7% | SK-OV-3 ovarian 93.8% | IGROV1 ovarian 71.6% | OVCAR-3 ovarian 93.4% | HS 578T breast 93.9% | NCI/ADR-RES ovarian 96.1%
active: A498 renal -16.6%

O=C1C=CC2=C3c4cc(O)c(O)cc4CC3(O)COC2=C1O (stereo not given)
inactive: SK-MEL-2 melanoma 87.3% | EKVX NSCLC 101% | SN12C renal 104% | UO-31 renal 86.6% | TK-10 renal; 10 µM unless noted 101% | ACHN renal 111% | CAKI-1 renal 111% | A498 renal 99.1% | CCRF-CEM leukemia 104% | MOLT-4 leukemia 103% | SR leukemia 109% | RPMI-8226 leukemia 90% | OVCAR-8 ovarian 97.2% | OVCAR-5 ovarian 104% | OVCAR-4 ovarian 110% | SK-OV-3 ovarian 113% | OVCAR-3 ovarian 123% | HS 578T breast 115% | NCI/ADR-RES ovarian 101%

O=C(c1ccccc1)C1CCC1
inactive: SK-MEL-2 melanoma 96.7% | EKVX NSCLC 105% | SN12C renal 89.2% | UO-31 renal 76.1% | TK-10 renal; 10 µM unless noted 93.4% | ACHN renal 106% | CAKI-1 renal 98.5% | A498 renal 103% | CCRF-CEM leukemia 88.6% | MOLT-4 leukemia 91.3% | SR leukemia 92.7% | RPMI-8226 leukemia 98.9% | OVCAR-8 ovarian 99.1% | OVCAR-5 ovarian 109% | SK-OV-3 ovarian 100% | IGROV1 ovarian 114% | OVCAR-3 ovarian 108% | HS 578T breast 115% | NCI/ADR-RES ovarian 107%

CC(=O)c1ccc(C(C)(C)C)cc1
inactive: SK-MEL-2 melanoma 102% | EKVX NSCLC 106% | SN12C renal 97% | UO-31 renal 82.7% | TK-10 renal; 10 µM unless noted 105% | ACHN renal 97.7% | CAKI-1 renal 92.7% | A498 renal 123% | CCRF-CEM leukemia 88.4% | MOLT-4 leukemia 98.9% | SR leukemia 90.6% | RPMI-8226 leukemia 95.5% | OVCAR-8 ovarian 98.3% | OVCAR-4 ovarian 93.5% | SK-OV-3 ovarian 101% | IGROV1 ovarian 96.7% | OVCAR-3 ovarian 103%

Cc1cc(/C=C/c2ccc3cc(N(C)C)ccc3[n+]2C)c(C)n1-c1ccccc1
inactive: OVCAR-4 ovarian 10.4% | NCI/ADR-RES ovarian 24.7%
active: SK-MEL-2 melanoma -51.6% | EKVX NSCLC 0.119% | SN12C renal -25.7% | UO-31 renal 1.75% | TK-10 renal; 10 µM unless noted -5.02% | ACHN renal -83.5% | CAKI-1 renal -31% | A498 renal -25% | CCRF-CEM leukemia 0.765% | MOLT-4 leukemia 0.162% | SR leukemia 2.29% | RPMI-8226 leukemia -30.2% | OVCAR-8 ovarian -60.4% | SK-OV-3 ovarian -32.2% | IGROV1 ovarian 3.27% | OVCAR-3 ovarian -73.3% | HS 578T breast -9.95%

CCCC(=O)Nc1ccc2c(c1)CN1C(=O)c3ccccc3C1=N2
inactive: SK-MEL-2 melanoma 100% | EKVX NSCLC 108% | SN12C renal 100% | UO-31 renal 86.1% | TK-10 renal; 10 µM unless noted 96.4% | ACHN renal 111% | CAKI-1 renal 97.2% | A498 renal 88.5% | CCRF-CEM leukemia 99.6% | MOLT-4 leukemia 98.4% | SR leukemia 103% | RPMI-8226 leukemia 106% | OVCAR-8 ovarian 98.2% | OVCAR-4 ovarian 107% | SK-OV-3 ovarian 110% | IGROV1 ovarian 111% | OVCAR-3 ovarian 102% | HS 578T breast 119% | NCI/ADR-RES ovarian 99.5%

NCCC(=O)c1ccc(Cl)cc1
inactive: SK-MEL-2 melanoma 101% | EKVX NSCLC 110% | SN12C renal 108% | UO-31 renal 85.7% | TK-10 renal; 10 µM unless noted 102% | ACHN renal 121% | CAKI-1 renal 101% | A498 renal 107% | CCRF-CEM leukemia 103% | MOLT-4 leukemia 89.6% | SR leukemia 93.8% | RPMI-8226 leukemia 110% | OVCAR-8 ovarian 101% | OVCAR-5 ovarian 118% | OVCAR-4 ovarian 110% | SK-OV-3 ovarian 95.7% | IGROV1 ovarian 117% | OVCAR-3 ovarian 105% | HS 578T breast 109% | NCI/ADR-RES ovarian 103%

Cc1cc(C)c(N)c(S(=O)(=O)O)c1
inactive: SK-MEL-2 melanoma 93.6% | EKVX NSCLC 101% | SN12C renal 97.7% | UO-31 renal 76.2% | TK-10 renal; 10 µM unless noted 105% | ACHN renal 96.6% | CAKI-1 renal 91.3% | A498 renal 142% | CCRF-CEM leukemia 86% | MOLT-4 leukemia 113% | SR leukemia 81.4% | RPMI-8226 leukemia 92.4% | OVCAR-8 ovarian 104% | OVCAR-4 ovarian 98.9% | SK-OV-3 ovarian 94.6% | IGROV1 ovarian 108% | OVCAR-3 ovarian 113%

O=C1OC[C@H]2[C@H](c3ccc(O)c(O)c3)c3cc(O)c(O)cc3C[C@H]12
active: NCI/ADR-RES ovarian -28.4%
inactive: SK-MEL-2 melanoma 26.4% | EKVX NSCLC 152% | SN12C renal 110% | UO-31 renal 47.2% | TK-10 renal; 10 µM unless noted 118% | ACHN renal 112% | CAKI-1 renal 136% | A498 renal 134% | CCRF-CEM leukemia 205% | MOLT-4 leukemia 281% | SR leukemia 330% | RPMI-8226 leukemia 167% | OVCAR-8 ovarian 127% | OVCAR-5 ovarian 100% | OVCAR-4 ovarian 110% | SK-OV-3 ovarian 135% | HS 578T breast 111%

COc1ccc(OC)c(/C=C2\CCc3ccccc3C2=O)c1
active: OVCAR-3 ovarian 9.47%
inactive: SK-MEL-2 melanoma 43.1% | EKVX NSCLC 50% | SN12C renal 61.7% | UO-31 renal 61.1% | TK-10 renal; 10 µM unless noted 89.5% | ACHN renal 52.7% | CAKI-1 renal 39.1% | A498 renal 20.2% | CCRF-CEM leukemia 28.3% | MOLT-4 leukemia 23% | SR leukemia 31.6% | RPMI-8226 leukemia 35.7% | OVCAR-8 ovarian 65.4% | OVCAR-5 ovarian 72.9% | OVCAR-4 ovarian 70.9% | SK-OV-3 ovarian 53% | IGROV1 ovarian 50.9% | NCI/ADR-RES ovarian 17.8%
